Measurements reported in PubChem BioAssay (NCI).
“And” between values parts separate entries of the source, which are not always exact repeats. Identical values can stand only once. About 83,000 compounds went through this panel and 20% of them were active in at least one assay; those are over-represented in the sample as a whole.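 The endpoint reported here, percent growth, reads 100 for growth as untreated, 0 for no net growth and -100 for all cells dead.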 A number with no mark means an inactive call. The source made the active and inactive calls. Rule for the calls: active = growth percent below 10; inactive = the rest.

The compounds below were run on U251 CNS (assay: NCI-60 one-dose screen, 48 h (100 = growth as untreated, 0 = no growth, -100 = all killed)). Conditions: 10 µM unless noted.

Structure (SMILES)	growth
COc1ccc(C(=O)c2ccc(OC)c(OC)c2OC)cc1	31.3% and 26.2%
O=C1/C(=C/c2ccccc2)CN(C(=O)C(Cl)Cl)C/C1=C\c1ccccc1	-63.8% (active)
C=C(C)[C@@H]1CC[C@]2(C(=O)O)CC[C@]3(C)[C@H](CC[C@@H]4[C@@]5(C)CCC(N)C(C)(C)[C@@H]5CC[C@]43C)[C@@H]12 (stereo partly drawn)	5.5% (active)
N#C/C(=C\c1ccc(Br)cc1)n1nnc2c(F)cccc21	-19.5% (active)
COC1=CC(=O)C(OC)=C(O)C1=O	101%
CC(C)(C)c1cc(NC(=O)Nc2ccc(-c3cn4c(n3)sc3cc(OCCN5CCOCC5)ccc34)cc2)no1	-3.4% (active) and 0.378% (active)
COc1cccc(C2C(C#N)=C(N)Oc3cc(OCCCCCC[P+](c4ccccc4)(c4ccccc4)c4ccccc4)ccc32)c1 (stereo not drawn)	-79.4% (active)
COc1ccc(-c2ccccc2)cc1-c1c(Nc2cc(Cl)cc(Cl)c2O)c(=O)c1=O	6.59% (active)
Cc1ccc(S(=O)(=O)Nc2cc(Sc3ccccc3)c(O)c3ccccc23)cc1	16.1%
COC(=O)c1[nH]nc(OC)c1C1(C(C#N)c2nc3ccccc3s2)CCCc2ccccc21 (stereo not drawn)	96.5%
COc1ccc(-c2cc(-c3cccc(Cl)c3)c(C#N)c(=O)[nH]2)c(OC)c1	96.4%
Cc1nc(-n2[nH]c(=O)ccc2=O)sc1N=Nc1ccccc1	100%
COc1ccc(-c2csc(NC(=O)CN3CCN(CCO)CC3)n2)cc1NS(=O)(=O)c1cccc2c(N(C)C)cccc12	29.5%
